Results: PubChem BioAssay AID1159580 (chemical genetic matrix, 2015)
About 2,000 (36%) of roughly 5,500 compounds were called active. Inconclusive results (about 18%) are left out. No stated cut-off is given here; in the data, active means normalized growth mostly below about 0.91 (no sharp cut-off); inconclusive means no clear call, values can overlap the other calls; inactive means mostly above about 0.92. The list shows a part of the results.

Test: chemical genetic growth profiling, strain panel (AID 1159580);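 further: tested at 20 µM; growth read once vehicle control cultures reached saturation at 30 °C; 1 = growth at the plate median or of vehicle wells; lower values mean less growth of the strain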
Settings: S. cerevisiae deletion strains, growth OD

Measured: normalized growth

Cn1cnc(CCN)c1
inactive: locus YAL013W, strain DEP1, hits give low values 1.01 | locus YAL040C, strain CLN3, hits give low values 0.999 | locus YCL061C, strain MRC1 (second series), hits give low values 0.995 | locus YDR363W, strain ESC2, hits give low values 0.979 | locus YER002W, strain NOP16, hits give low values 0.98 | locus YGR078C, strain PAC10, hits give low values 1.01 | locus YGR229C, strain SMI1, hits give low values 1.01 | locus YJR075W, strain HOC1, hits give low values 1.01 | locus YMR263W, strain SAP30, hits give low values 1 | locus YNL153C, strain GIM3, hits give low values 1 | locus YNL175C, strain NOP13, hits give low values 0.986 | locus YNL197C, strain WHI3, hits give low values 0.992 | locus YNL224C, strain SQS1, hits give low values 0.983 | locus YNL322C, strain KRE1, hits give low values 1.01 | locus YOR083W, strain WHI5 (second series), hits give low values 0.99
